Where “and” joins values, the source holds several entries; their conditions need not be identical. Equal values may be shown once. Inconclusive results are not listed. A call without a number means that no potency is given here. Some compounds were tested as several samples or in several runs, with calls that do not always agree. Calls of active or inactive are those of the source. Calls come from the whole dose curve; as a rule, active = well fitted curve in the direction sought with a large enough effect in the repeat runs; inconclusive = weak or mixed curves; inactive = no such curve, though single readings can be large; an effect the other way counts as inactive or inconclusive.
Legend:
[1] = A CellTox Green Cytotoxicity Assay to monitor cytotoxicity in HepG2 cells - 0 hour (AID 1224882); note: nearly all actives have a fitted effect of over 35% in size
How it was run: (§1)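 Using 1536-well format, dye-containing HepG2 suspension was seeded, allowed 5 h at 37 C/5% CO2, dosed by pintool with compounds, positive and negative controls, and imaged for fluorescence across 40 h.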

[2] = A CellTox Green Cytotoxicity Assay to monitor cytotoxicity in HepG2 cells - 32 hour (AID 1224883); note: nearly all actives have a fitted effect of over 50% in size; note: potency is the fitted concentration of half-maximal effect
How it was run: as §1

[3] = qHTS RealTime-Glo MT Cell Viability Assay in HepG2 cells - 0 hour (AID 1224889); note: nearly all actives have a fitted effect of over 50% in size
How it was run: (§2)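 HepG2 cells were seeded at 600 cells/well together with NanoLuc luciferase and a cell-permeant prosubstrate, preincubated 5 h at 37 C/5% CO2, then pin-dosed with compounds in DMSO. Nonlytic luminescence from viable cells was read at each time point.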

[4] = A CellTox Green Cytotoxicity Assay to monitor cytotoxicity in HepG2 cells - 8 hour (AID 1224890); note: nearly all actives have a fitted effect of over 45% in size; note: potency is the fitted concentration of half-maximal effect
How it was run: as §1

[5] = qHTS RealTime-Glo MT Cell Viability Assay in HepG2 cells - 16 hour (AID 1224885); note: nearly all actives have a fitted effect of over 50% in size; note: potency is the fitted concentration of half-maximal effect
How it was run: as §2

[6] = qHTS RealTime-Glo MT Cell Viability Assay in HEK293 cells - 24 hour (AID 1224886); note: nearly all actives have a fitted effect of over 50% in size; note: potency is the fitted concentration of half-maximal effect
How it was run: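 HEK293 cells were seeded at 600 cells/well together with NanoLuc luciferase and cell-permeant prosubstrate, preincubated 5 h at 37 C/5% CO2, then given compound in DMSO by pintool. Luminescence from viable-cell prosubstrate reduction was read repeatedly over 40 h.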

[7] = qHTS RealTime-Glo MT Cell Viability Assay in HEK293 cells - 8 hour (AID 1224887); note: nearly all actives have a fitted effect of over 50% in size; note: potency is the fitted concentration of half-maximal effect
How it was run: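 Viable HEK293 cells reduce a cell-permeant prosubstrate; the product diffuses out and is consumed by NanoLuc in the medium to give light. Compounds went in after a 5 h incubation and plates were read over the treatment course.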

[8] = A CellTox Green Cytotoxicity Assay to monitor cytotoxicity in HEK293 cells - 8 hour (AID 1224884); note: nearly all actives have a fitted effect of over 35% in size; note: potency is the fitted concentration of half-maximal effect
How it was run: (§3)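 Fluorescence intensity, read at 0, 8, 16, 24, 32 and 40 h of compound treatment, reflected dye binding to DNA of dead HEK293 cells; compounds (23 nL, DMSO) were added 5 h after plating cells with reagent.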

[9] = A CellTox Green Cytotoxicity Assay to monitor cytotoxicity in HEK293 cells - 16 hour (AID 1224888); note: nearly all actives have a fitted effect of over 35% in size; note: potency is the fitted concentration of half-maximal effect
How it was run: as §3

[10] = qHTS assay to identify small molecule antagonists of the estrogen receptor alpha (ER-alpha) signaling pathway using the BG1 cell line in the presence of 0.1 nM 17-beta-estradiol - cell viability counter screen (AID 1259241); note: nearly all actives have a fitted effect of over 40% in size
How it was run: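 The cell line endogenously expresses full-length ER-alpha and carries four EREs driving luciferase. Cells are cultured 5 days hormone-free, treated 22 hr with compounds and 0.1 nM estradiol, then viability is read by fluorescence.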

SMILES | Potency [1] | Potency [2] | Potency [3] | Potency [4] | Potency [5] | Potency [6] | Potency [7] | Potency [8] | Potency [9] | Potency [10]
COc1ccc2cc1Oc1ccc(cc1)C[C@H]1c3c(cc4c(c3Oc3cc5c(cc3OC)CCN(C)[C@@H]5C2)OCO4)CCN1C | inactive | 23.9 µM (active) | inactive | inactive |  |  |  |  |  | 
C=C(C)C(=O)OCCCCCCCCCC | inactive | inactive | inactive | inactive | inactive | inactive | inactive |  |  | 
CCCCCCCC/C=C\CCCCCCCCN | inactive |  | inactive |  | 23.9 µM (active) | 21.3 µM (active) | 23.9 µM (active) | 23.9 µM (active) | 23.9 µM (active) | inactive
CN1CCN(Cc2cc(-c3ccc4[nH]c(=O)oc4c3)co2)[C@@H](c2ccc(F)cc2)C1 | inactive | 42 µM (active) | inactive | inactive |  | 26.5 µM (active) |  |  | inactive | 
COc1ccc2c(c1)c(CC(=O)OC/C=C(\C)CC/C=C(\C)CCC=C(C)C)c(C)n2C(=O)c1ccc(Cl)cc1 | inactive | inactive | inactive | inactive |  | inactive |  |  | inactive | inactive
CCCCCCCCCCCCCC[N+](C)(C)C | inactive | 10.6 µM (active) and 17.4 µM (active) and 21.3 µM (active) | inactive | 18.8 µM (active) and 54.9 µM (active) and inactive | 16.8 µM (active) and 48.9 µM (active) | 16.8 µM (active) and 21.8 µM (active) |  |  | 47.3 µM (active) and 48.9 µM (active) and 47.7 nM (active) | 
CC/C=C\CCCCCO | inactive |  | inactive | inactive | inactive | inactive | inactive | inactive | inactive | inactive
C1CCC(SSC2CCCCC2)CC1 | inactive |  | inactive | inactive | inactive | inactive | inactive | inactive | inactive | inactive
Cc1ccc(N/N=c2\c(=O)cc/c(=N\Nc3ccc(S(=O)(=O)O)cc3)c2=O)c(C)c1 | inactive |  |  |  | inactive | inactive | inactive | inactive | inactive | 
CC[C@H](C)COC(=O)/C=C/c1ccc(N=Cc2ccc(OC)cc2)cc1 | inactive |  | inactive | inactive | inactive | 21.8 µM (active) |  | inactive | inactive | inactive
c1ccc(C(O[C@@H]2CCCN(CCc3ccc4c(c3)OCO4)C2)c2ccccc2)cc1 | inactive |  | inactive |  | inactive |  |  |  | inactive | inactive
O=c1c(O)c(-c2ccc(O)cc2O)oc2cc(O)cc(O)c12 | inactive |  |  | inactive |  | inactive | inactive | inactive | inactive | inactive
CC1(C)CCC[C@]2(C)[C@H]3CC(=O)O[C@]3(C)CC[C@@H]12 | inactive |  | inactive | inactive | inactive | inactive | inactive | inactive |  | 

Source: PubChem BioAssay (Tox21)
